In PubChem BioAssay (Tox21) one finds Potency data, which are given here for 33 molecules.

Inconclusive results are not listed. Active and inactive are the calls of the source. Unless noted, the call rests on the fitted dose curve; in most records, active means well fitted curve in the direction sought with a large enough effect in the repeat runs; inconclusive means weak or mixed curves; inactive means no such curve, though single readings can be large; an effect the other way counts as inactive or inconclusive.

Test [1] is described as follows: qHTS assay to identify small molecule antagonists of the glucocorticoid receptor (GR) signaling pathway - cell viability counter screen (AID 720693). Further: nearly all actives have a fitted effect of over 55% in size.
Test [2] can be described thus: qHTS assay for identifying genotoxic compounds that show differential cytotoxicity against isogenic chicken DT40 cell lines with known DNA damage response pathways - wild type cell line (AID 743012). Further: nearly all actives have a fitted effect of over 60% in size. Further: potency means the concentration at half of the fitted maximal effect. The method in brief: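 Wild-type DT40 cells (300/well) exposed to compounds for 40 hours at 37 C/5% CO2. Viability read by CellTiter-Glo luminescence after 30 min at room temperature.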

Test [3] has as its target Androgen receptor (Homo sapiens) (UniProt P10275). As to the kind of experiment: qHTS assay to identify small molecule antagonists of the androgen receptor (AR) signaling pathway (AID 743035; active means well fitted inhibition curve with a large enough effect in the signal ratio in the repeat runs, not every such curve was filed as active; the % refers to the signal ratio). The procedure, abridged:
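HEK293 cells stably carrying UAS-beta-lactamase reporter, 2,000/well, given compounds plus R1881 agonist and incubated 16 h at 37C. LiveBLAzer B/G FRET substrate then added for 2 h at room temperature before fluorescence reading.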
In general terms: qHTS replaces the single test concentration by a dilution series.

For test [4] the target is unchanged. As to the kind of experiment: qHTS assay to identify small molecule agonists of the androgen receptor (AR) signaling pathway (AID 743036; active means well fitted activation curve with a large enough effect in the signal ratio in the repeat runs, with a control signal flat, not every such curve was filed as active; the % refers to the signal ratio; further: potency means the concentration at half of the fitted maximal effect). The procedure, abridged: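 Activation was read as beta-lactamase FRET signal from LiveBLAzer B/G substrate, added for 2 h at room temperature. Before that, GeneBLAzer AR-UAS-bla GripTite (HEK293) cells had 16 h compound exposure at 37C.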

The target is the same in test [5]. As to the kind of experiment: qHTS assay to identify small molecule agonists of the androgen receptor (AR) signaling pathway using the MDA cell line (AID 743040; further: nearly all actives have a fitted effect of over 20% in size; further: potency means the concentration at half of the fitted maximal effect). The method in brief: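 MDA-kb2 breast carcinoma cells carrying MMTV-luciferase (responsive to AR and GR), plated 5 h then treated 16 h with compounds at 37C, 0% CO2. Read-out was ONE-Glo luminescence after 30 min at room temperature.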

Test [6] in a line: qHTS assay to identify small molecule antagonists of the androgen receptor (AR) signaling pathway using the MDA cell line - cell viability counter screen (AID 743041; further: nearly all actives have a fitted effect of over 45% in size). The method in brief:
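MDA-kb2 AR-luc cells (MMTV-luciferase, AR/GR responsive) treated with compounds plus R1881 agonist for 16 h at 37C. CellTiter-Fluor added at 15.5 h; fluorescence read after 30 min in the same wells.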

For test [7], the target named is Androgen receptor (Homo sapiens) (UniProt P10275). Kind of test: qHTS assay to identify small molecule antagonists of the androgen receptor (AR) signaling pathway using the MDA cell line (AID 743042; further: nearly all actives have a fitted effect of over 55% in size; further: potency means the concentration at half of the fitted maximal effect). The method in brief:
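MDA-kb2 breast carcinoma cells carrying MMTV-luciferase (AR/GR responsive) were co-treated with compounds and the agonist R1881 for 16 h at 37C. Inhibition read as ONE-Glo luminescence; CellTiter-Fluor fluorescence measured in parallel for cytotoxicity.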

A short description of test [8]: qHTS assay for identifying genotoxic compounds that show differential cytotoxicity against isogenic chicken DT40 cell lines with known DNA damage response pathways - Rev3 mutant cell line (AID 743014). Further: nearly all actives have a fitted effect of over 55% in size. Further: potency means the concentration at half of the fitted maximal effect.
Test [9] can be described thus: qHTS assay for identifying genotoxic compounds that show differential cytotoxicity against isogenic chicken DT40 cell lines with known DNA damage response pathways - Rad54/Ku70 mutant cell line (AID 743015). Further: nearly all actives have a fitted effect of over 60% in size. Further: potency means the concentration at half of the fitted maximal effect.
The nature of test [10]: qHTS assay to identify small molecule antagonists of the androgen receptor (AR) signaling pathway - cell viability counter screen (AID 743033; further: nearly all actives have a fitted effect of over 45% in size).

Androgen receptor (Homo sapiens), sequence (P10275 whole entry, looked up): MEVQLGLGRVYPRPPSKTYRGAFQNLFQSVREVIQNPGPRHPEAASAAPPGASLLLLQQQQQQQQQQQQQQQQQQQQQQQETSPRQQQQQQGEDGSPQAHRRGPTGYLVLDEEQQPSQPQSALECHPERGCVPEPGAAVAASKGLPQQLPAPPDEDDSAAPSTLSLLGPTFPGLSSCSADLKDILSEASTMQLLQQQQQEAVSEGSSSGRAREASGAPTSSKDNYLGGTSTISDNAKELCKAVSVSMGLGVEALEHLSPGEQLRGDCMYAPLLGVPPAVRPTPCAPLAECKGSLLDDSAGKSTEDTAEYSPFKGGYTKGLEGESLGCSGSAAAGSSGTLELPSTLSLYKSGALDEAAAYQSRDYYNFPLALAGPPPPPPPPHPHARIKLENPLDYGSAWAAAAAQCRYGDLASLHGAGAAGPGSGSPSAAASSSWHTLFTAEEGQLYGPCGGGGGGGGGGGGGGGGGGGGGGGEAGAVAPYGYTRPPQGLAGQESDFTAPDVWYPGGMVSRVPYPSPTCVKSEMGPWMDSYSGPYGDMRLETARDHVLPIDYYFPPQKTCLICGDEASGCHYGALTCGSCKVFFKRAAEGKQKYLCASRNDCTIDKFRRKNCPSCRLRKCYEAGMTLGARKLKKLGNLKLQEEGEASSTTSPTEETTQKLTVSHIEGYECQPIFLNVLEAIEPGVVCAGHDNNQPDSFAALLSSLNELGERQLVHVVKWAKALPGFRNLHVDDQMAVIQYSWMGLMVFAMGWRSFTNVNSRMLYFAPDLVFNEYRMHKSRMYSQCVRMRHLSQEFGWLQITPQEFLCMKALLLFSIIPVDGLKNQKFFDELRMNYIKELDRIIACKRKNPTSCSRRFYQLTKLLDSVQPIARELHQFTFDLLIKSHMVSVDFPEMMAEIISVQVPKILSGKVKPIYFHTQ

As for `CCC(=O)NCCC1CCc2ccc3c(c21)CCO3` (configuration not stated), the Potency result in [1], in [3], in test [4], in [5], in [6] and in test [7] was “inactive” each time. Besides, the Potency in test [2] was 26.6 µM (active).
On to `CC(=O)O[C@H]1C[C@@H]2CC[C@@H]3[C@H](CC[C@@]4(C)[C@H]3C[C@H](N3CC[N+](C)(C)CC3)[C@@H]4OC(C)=O)[C@@]2(C)C[C@@H]1N1CC[N+](C)(C)CC1`, for which the Potency entry in [1], in test [8], in test [9], in [10] and in test [6] was “inactive” in each case.
For the molecule `COc1cc(C[C@@H]2NCCc3cc(O)c(O)cc32)cc(OC)c1OC`, the Potency result in [1], in test [8], in [9], in [10] and in test [6] was “inactive” each time.
As for `COC(F)(F)C(Cl)Cl`, the Potency result in test [1], in [8], in test [9], in test [10], in test [4] and in test [5] was “inactive” each time. In addition, the Potency result in test [6] and in test [7] was “inactive” throughout.
`CCCCCCCCCCCCCCCCCCOP(=O)([O-])OC1CC[N+](C)(C)CC1`: the Potency result in test [1], in test [8], in [10] and in test [6] was “inactive” in each case. In addition, the Potency in test [9] is 14.6 µM (active).
For `CO/N=C(\C(=O)N[C@@H]1C(=O)N2C(C(=O)O)=C(CSc3nnnn3C)CS[C@H]12)c1csc(N)n1`, the Potency entry in [1], in test [8], in test [9], in test [10] and in [6] was “inactive” in each case.
Take `CC(NNC(=O)c1ccccc1)c1ccccc1` (configuration not stated): the Potency entry in test [1], in test [8], in [9], in [10], in test [4] and in test [5] was “inactive” in each case. Besides, the Potency result in test [6] and in test [7] was “inactive” throughout.
With `CO[C@@H]1[C@@H](O[C@@H]2O[C@H](C)[C@@H](O[C@H]3C[C@@](C)(O)[C@@H](O)[C@H](C)O3)[C@H](N(C)C)[C@H]2O)[C@@H](CC=O)C[C@@H](C)[C@@H](O[C@@H]2CC[C@H](N(C)C)[C@@H](C)O2)/C=C/C=C/C[C@@H](C)OC(=O)C[C@H]1O`, the Potency result in test [1], in test [2], in [10] and in test [6] was “inactive” in each case.
In the case of `O=C(O)CC/C=C\CC[C@@H]1[C@@H](N2CCCCC2)[C@@H](O)C[C@@H]1OCc1ccc(-c2ccccc2)cc1`, the Potency result in [1], in [10], in test [4], in test [5], in test [6] and in test [7] was “inactive” each time. The Potency in test [2] was 13.3 µM (active).
On to `CCN(CC)CCOc1ccccc1OC`, for which the Potency entry in test [1], in [8], in [9], in test [10] and in test [6] was “inactive” in each case.
Turning to `CN1c2cc(O)c(N=NC(N)=O)cc2CC1S(=O)(=O)O` (configuration not stated), the Potency entry in [1], in test [8], in test [9] and in [10] was “inactive” in each case.
As to `CC(C)=CCC/C(C)=C/C=C/C(C)=C/C=C/C(C)=C/C=C/C=C(C)/C=C/C=C(C)/C=C/C=C(\C)CCC=C(C)C`, the Potency entry in test [1], in test [10], in test [5], in [6] and in test [7] was “inactive” throughout. Moreover, the Potency in test [2] is 29.8 µM (active).
Turning to `C#CCOc1ccc2c(C)cc(=O)oc2c1`, the Potency result in test [1], in test [2], in test [10] and in test [6] was “inactive” throughout.
For `O=C(O)[C@H]1/C(=C/CO)O[C@@H]2CC(=O)N21`, the Potency result in test [1], in test [8], in test [9] and in test [10] was “inactive” in each case.
Consider `S=C1SCN(Cc2ccccc2)CN1Cc1ccccc1`, for which the Potency entry in test [1] and in test [10] was “inactive” throughout. In addition, the Potency in [8] and in [9] was 13.3 µM (active) throughout.
`Cc1cccc(C)c1N(CCCc1cccnc1)C(=O)C(C)N` (configuration not stated): the Potency result in test [1], in test [8], in test [9], in test [10], in [3] and in [4] was “inactive” in each case. Moreover, the Potency entry in test [5], in [6] and in test [7] was “inactive” throughout.
As for `COc1ccc(CCNCC(O)COc2cccc(C)c2)cc1OC` (configuration not stated), the Potency entry in test [1], in test [10], in [4], in test [5], in [6] and in test [7] was “inactive” throughout. Also, the Potency in test [2] was 26.6 µM (active).
For the molecule `CN(CC(=O)N1CCOCC1)Cc1c(Cl)cccc1NC(=O)c1ccccc1`, the Potency entry in [1], in [10] and in test [6] was “inactive” in each case. Besides, the Potency in test [2] was 23.7 µM (active).
As for `CCCc1nc(C(C)(C)O)c(C(=O)OCc2oc(=O)oc2C)n1Cc1ccc(-c2ccccc2-c2nn[nH]n2)cc1`, the Potency entry in [1], in [2], in test [10] and in test [6] was “inactive” throughout.
For the molecule `O=C(OC1C[C@@H]2CC3C[C@H](C1)N2CC3=O)c1c[nH]c2ccccc12` (some centres not stated), the Potency entry in [1], in test [10] and in [6] was “inactive” throughout. Moreover, in test [2], the Potency is 26.6 µM (active).
Take `CC1(C)[C@@H]2CC[C@@]1(C)[C@H](OC(=O)CSC#N)C2`: the Potency result in test [1], in test [8], in test [9], in test [10] and in test [6] was “inactive” throughout.
With `CCCCCC(O)/C=C/C=O` (configuration not stated), the Potency entry in [1], in test [8], in test [9], in test [10] and in [6] was “inactive” each time.
`CCC(=O)OCC(=O)[C@@]1(OC(=O)CC)[C@H](C)C[C@H]2[C@H]3[C@H]([C@@H](O)C[C@@]21C)[C@@]1(C)C=CC(=O)C=C1C[C@H]3Cl`: the Potency entry in [1], in test [8], in test [10], in [3], in test [6] and in test [7] was “inactive” throughout. For the same molecule, the Potency in test [4] was 0.144 µM (active); in [5], 0.0403 µM (active).
As to `CC(=O)OCC(=O)[C@@]12OC3(CCCC3)O[C@@H]1C[C@H]1[C@@H]3CCC4=CC(=O)C=C[C@]4(C)[C@@]3(F)[C@@H](O)C[C@@]12C`, the Potency entry in test [1], in test [8] and in [6] was “inactive” in each case.
As for `C#C[C@]1(O)CC[C@H]2[C@@H]3CCC4=C(CCC(=O)C4)[C@H]3CC[C@@]21C`, the Potency result in test [1], in test [8], in [10] and in test [6] was “inactive” each time.
Take `CCCCCc1ccc(C)cc1O`: the Potency result in test [1], in [8], in test [9], in [4], in [5] and in test [6] was “inactive” throughout. In addition, in test [7], the Potency entry is “inactive”.
Turning to `O=C(O)c1cc(N=Nc2ccc(O)c(C(=O)O)c2)ccc1O`, the Potency result in test [1], in test [9], in test [10], in test [3], in [4] and in test [5] was “inactive” in each case. In addition, in [7], the Potency result is “inactive”.
As to `CCCCC[C@H](O)/C=C/[C@H]1[C@H](O)CC(=O)[C@@H]1CCCCCCC(=O)O`, the Potency result in test [1], in test [8] and in [6] was “inactive” in each case.
For the molecule `CC(CN1c2ccccc2Sc2ccc(S(=O)(=O)N(C)C)cc21)N(C)C` (configuration not stated), the Potency entry in [1], in test [3], in [4], in test [5] and in [7] was “inactive” in each case. Also, the Potency is 26.6 µM (active) in [8] and 18.8 µM (active) in [9].
For the molecule `CCOC(=O)c1c[nH]c2cc(OCC(C)C)c(OCC(C)C)cc2c1=O`, the Potency entry in test [1], in [9], in [10], in [4], in test [5] and in test [6] was “inactive” throughout. Moreover, in test [7], the Potency result is “inactive”.
`O=S(=O)(O)c1cc(O)c2c(N=Nc3ccc(Nc4ccccc4)c4c(S(=O)(=O)O)cccc34)cc(S(=O)(=O)O)cc2c1`: the Potency entry in test [1], in test [10], in test [3], in test [4] and in [5] was “inactive” in each case. Further, the results for the Potency in test [9] and in test [7] were 13.3 µM (active) and 16.8 µM (active), respectively.
Take `Cc1cc(Nc2ccccc2C(=O)O)ccc1Cl`: the Potency entry in test [1], in test [10], in test [5], in [6] and in test [7] was “inactive” throughout. Besides, the Potency in test [8] was 29.8 µM (active).
`CC(C)NCC(O)COc1ccccc1-n1cccc1` (configuration not stated): the Potency entry in test [1], in test [8], in test [9] and in [6] was “inactive” throughout.
